A short description of experiment [1]: qHTS assay for small molecule agonists of retinoid X receptor alpha signaling (AID 588544).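 As to activation: 0% = DMSO basal wells and 100% = reference agonist.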 As to conditions: HEK293T RXRa-UAS-bla, beta-lactamase reporter, 18 h; 530 nm emission. (In general: qHTS replaces the single test concentration by a dilution series.)
Experiment [2] has as its target Retinoic acid receptor RXR-alpha (Homo sapiens) (UniProt P19793). Described as above. As to conditions: HEK293T RXRa-UAS-bla, beta-lactamase reporter, 18 h; series mostly up to 76.7 µM.
The target in experiment [3] is Thyroid hormone receptor beta (Homo sapiens) (UniProt P10828). Nature of the experiment: qHTS assay for small molecule agonists of thyroid hormone receptor beta signaling (AID 588545).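 Also: 0% = DMSO only and 100% = 10 nM T3.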 As to conditions: TR-UAS-bla GripTite HEK 293, beta-lactamase ratio, agonist mode, 18 h, percent of T3 response, DMSO as zero; series mostly up to 76.7 µM. The gist of the method:
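Stimulation of a TR-driven beta-lactamase reporter was quantified in GripTite HEK 293 cells. Compound series ran for 18 hrs; curves were normalized to T3 and DMSO controls and fitted to yield EC50.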

Experiment [4] is described as follows: qHTS assay for small molecule antagonists of retinoid X receptor alpha signaling (AID 588546; active = well fitted inhibition curve with a large enough effect in the signal ratio, with a control signal flat, not every such curve was filed as active; the % refers to the signal ratio;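 also: cells stimulated with 9-cis-retinoic acid as agonist; % is scaled to controls: 0 for no effect and ±100 for the full control effect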). As to conditions: HEK293T RXRa-UAS-bla, beta-lactamase ratio, antagonist mode; measured here: W530 green channel, cytotoxicity proxy. An outline of the steps: (§1)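 Beta-lactamase reporter inhibition, read as CCF4 fluorescence ratio (ex 405, em 460/530 nm) after 2 h at RT. HEK293T UAS-bla cells, 2500/well, were stimulated with 9-cis-RA at 500 or 100 nM final alongside test compound for 18 h at 37 C.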

Experiment [5] deals with Retinoic acid receptor RXR-alpha (Homo sapiens) (UniProt P19793). Described as above. As to conditions: HEK293T RXRa-UAS-bla, beta-lactamase ratio, antagonist mode. The gist of the method: as §1
Experiment [6] deals with Thyroid hormone receptor beta (Homo sapiens) (UniProt P10828). The experiment in a line: qHTS assay for small molecule antagonists of thyroid hormone receptor beta signaling (AID 588547; active = well fitted inhibition curve with a large enough effect in the signal ratio, with a control signal flat, not every such curve was filed as active; the % refers to the signal ratio;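 also: cells stimulated with 0.4 nM T3 agonist during compound exposure; % is scaled to controls: 0 for no effect and ±100 for the full control effect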). As to conditions: TR-UAS-bla HEK293, beta-lactamase ratio, antagonist mode, 18 h. An outline of the steps:
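TR-UAS-bla GripTite HEK293 cells in 2% charcoal/dextran FBS medium were preincubated 4 h at 37 C, given compound (0.59 nM to 92 uM) plus 0.4 nM T3 (final) for 18 h, then CCF4 for 2 h at RT; Hill fit gave IC50.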

Experiment [7] has as its target Voltage-gated inwardly rectifying potassium channel KCNH2 (Homo sapiens) (UniProt Q12809). Nature of the experiment: qHTS Assay for Small Molecule Inhibitors of the Human hERG Channel Activity (AID 588834; active = well fitted curve in the direction sought with a large enough effect; an effect the other way counts as inactive or inconclusive;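 also: top concentration of the series differs between compounds; % is scaled to controls: 0 for no effect and ±100 for the full control effect; lower thallium flux fluorescence means stronger hERG block; nearly all actives have a fitted effect of over 50% in size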). As to conditions: U2OS BacMam hERG, FluxOR thallium flux fluorescence; series mostly up to 92.2 µM. The gist of the method:
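U2OS cells transduced with hERG via BacMam (MOI ~100), plated 2000/well, loaded with FluxOR thallium dye, compound ~10 min, then stimulation buffer; fluorescence decrease read kinetically; AC50 from Hill fits.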

The nature of experiment [8]: qHTS assay for small molecule agonists of the antioxidant response element (ARE) signaling pathway (AID 651741; active = well fitted activation curve with a large enough effect in the signal ratio; the % refers to the signal ratio; also: potency is read from the fitted curve at half-maximal effect; as to activation: % of control where 0% means no effect). As to conditions: HepG2 ARE-bla reporter, beta-lactamase FRET ratio, 16 h; series mostly up to 96 µM. The gist of the method: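 Compounds in DMSO are pinned onto HepG2 ARE-bla cells (2,000/well) that were preincubated 5 h; plates stay 16 h at 37 C, then beta-lactamase activity is detected with LiveBLAzer B/G substrate by fluorescence.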

The nature of experiment [9]: qHTS assay for small molecule activators of the p53 signaling pathway (AID 651743; active = well fitted activation curve with a large enough effect in the signal ratio, not every such curve was filed as active; the % refers to the signal ratio; also: % of control where 0% means no effect). As to conditions: HCT-116 p53RE-bla, beta-lactamase FRET ratio, 16 h; stronger effect = higher value. An outline of the steps:
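Cell-based beta-lactamase reporter (p53 response elements, HCT-116 background). After a 5-hour preincubation, cells received compound for 16 hours at 37 C; substrate development ran 2 hours at room temperature.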

Experiment [10] is described as follows: qHTS assay for small molecule activators of the nuclear factor-kappa B (NF-kB) signaling pathway (AID 651749; active = well fitted activation curve with a large enough effect in the signal ratio; the % refers to the signal ratio; also: % of control where 0% means no effect). As to conditions: NF-kB-bla ME-180 cells, beta-lactamase FRET ratio, 16 h; stronger effect = higher value. The gist of the method: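 Screening used 2,000 ME-180 reporter cells per well exposed to pinned compound (23 nL) or DMSO; after 16 hr at 37C, beta-lactamase expression under NF-kB control was assessed through FRET.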

Experiment [11] is described as follows: qHTS assay for small molecule disruptors of the mitochondrial membrane potential - 1 hr assay (AID 651754). Also: nearly all actives have a fitted effect of over 35% in size. Also: potency is read from the fitted curve at half-maximal effect. As to conditions: series mostly up to 92.2 µM. The gist of the method:
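HepG2, 2,000 cells/well, overnight attachment; cpd or DMSO 1 hr, 37C/5% CO2; Mito-MPS dye 30 min, 37C; fluorescence monomer (490/535) and aggregate (540/590).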

The nature of experiment [12]: qHTS assay for small molecule disruptors of the mitochondrial membrane potential - 5 hr assay (AID 651755). Also: % is scaled to controls: 0 for no effect and ±100 for the full control effect; nearly all actives have a fitted effect of over 40% in size. As to conditions: JC-1-type ratio dye; series mostly up to 92.2 µM. The gist of the method: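 HepG2 cells, attached overnight at 37C, were exposed to compound or DMSO for 5 hr at 37C, 5% CO2. Mito-MPS dye was then added for 30 min, and fluorescence read at 490/535 nm (monomers) and 540/590 nm (aggregates).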

The target in experiment [13] is Tumor necrosis factor (Homo sapiens) (UniProt P01375). The experiment in a line: qHTS assay to identify small molecules that stimulate Tumor Necrosis Factor-alpha (TNF-alpha) secretion (AID 651757; active = well fitted curve in the direction sought with a large enough effect in the signal ratio; the % refers to the signal ratio; also: 0% is about no effect). As to conditions: Human cells, HTRF 665/615 ratio; series mostly up to 92.2 µM. The gist of the method:
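Read-out is HTRF, a TR-FRET sandwich of cryptate- and XL665-labeled anti-TNF-alpha antibodies detecting cytokine secreted by THP-1 cells. Cells had been incubated with test compounds at 37 C for 17 hrs beforehand.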

A short description of experiment [14]: qHTS assay to identify small molecules that stimulate interleukin-8 (IL-8) secretion (AID 651758; active = well fitted activation curve with a large enough effect in the signal ratio; the % refers to the signal ratio; also: 0% is about no effect). As to conditions: HTRF ratio (665/615); series mostly up to 92.2 µM. The gist of the method: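 THP-1, 2000 cells/well; cpd 16 h, 37 C; add cryptate + XL665 anti-IL-8 Abs; RT 1-3 h; TR-FRET read.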
Experiment [15] addresses Peroxisome proliferator-activated receptor alpha (Homo sapiens) (UniProt Q07869). Nature of the experiment: qHTS assay for small molecule agonists of the peroxisome proliferator-activated receptor alpha (PPARalpha) signaling pathway (AID 651778; active = well fitted curve in the direction sought with a large enough effect; an effect the other way counts as inactive or inconclusive; also: % of control where 0% means no effect). As to conditions: PathHunter PPARalpha complementation, chemiluminescence, 6 h; stronger effect = higher value. The gist of the method:
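Cells plated at 2,000/well and held overnight at 37 C, 5% CO2, then compound added by pin tool for 6 hr; after PathHunter detection reagent and 60 min at room temperature, chemiluminescence from enzyme complementation was read.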

Experiment [16] deals with Nuclear receptor ROR-gamma (Homo sapiens) (UniProt P51449). The experiment in a line: qHTS assay for small molecule antagonists of the retinoid-related orphan receptor gamma (ROR-gamma) signaling pathway (AID 651802; active = well fitted curve in the direction sought with a large enough effect; an effect the other way counts as inactive or inconclusive;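 also: luciferase reporter luminescence driven by ROR response element; % is scaled to controls: 0 for no effect and ±100 for the full control effect; nearly all actives have a fitted effect of over 60% in size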). As to conditions: ROR-gamma antagonist cell reporter assay; series mostly up to 92.2 µM. An outline of the steps:
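CHO, TET-inducible ROR + RORE-LUC reporter, 1536-well qHTS. Compound pinned, doxycycline added, 16hr 37C/5% CO2. ONE-Glo, 30 min RT, luminescence; signal drop scored as antagonism.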

Experiment [17] can be described thus: qHTS assay for small molecule agonists of the antioxidant response element (ARE) signaling pathway measured by Nrf2-dependant transcriptional activity (AID 720636; active = well fitted curve in the direction sought with a large enough effect in the repeat runs; an effect the other way counts as inactive or inconclusive; also: % of control where 0% means no effect). As to conditions: ARE-luc HepG2, Nrf2 luciferase reporter, 16 h; series mostly up to 92.4 µM. The gist of the method:
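ARE-luc HepG2 cells carrying an Nrf2-responsive luciferase reporter, in medium with 1% dialyzed FBS, exposed to compound for 16 hr at 37 C, 5% CO2. Luminescence read 30 min after ONE-Glo addition.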

The nature of experiment [18]: qHTS assay for small molecule antagonists of the retinoid-related orphan receptor gamma (ROR-gamma) signaling pathway - cell viability counter screen (AID 720652; active = well fitted curve in the direction sought with a large enough effect in the repeat runs; an effect the other way counts as inactive or inconclusive;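 also: compound exposure lasted 16 hr before ATP read; % is scaled to controls: 0 for no effect and ±100 for the full control effect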). As to conditions: RORgamma reporter cell line viability counter screen; series mostly up to 92.2 µM. An outline of the steps: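 Luminescence from CellTiter-Glo after 30 min at room temperature reported cellular ATP as the cytotoxicity measure. Cells were the CHO reporter line with doxycycline-induced ROR-gamma expression, exposed to compound for 16 hr at 37 C.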

Experiment [19] is described as follows: qHTS assay for small molecule agonists of the antioxidant response element (ARE) signaling pathway measured by Nrf2-dependant transcriptional activity - cell viability counter screen (AID 720653; active = well fitted curve in the direction sought with a large enough effect in the repeat runs; an effect the other way counts as inactive or inconclusive; also: % is scaled to controls: 0 for no effect and ±100 for the full control effect). As to conditions: ARE-bla HepG2 viability, CellTiter-Glo ATP luminescence, 16 h; stronger effect = lower value. An outline of the steps:
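ARE-bla HepG2 cells (2,000/well) rested 5 hrs at 37C/5% CO2, then exposed to compounds in DMSO for 16 hrs. Viability was read in the same wells as intracellular ATP by luminescence, 30 min at room temperature after reagent addition.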

Experiment [20] can be described thus: qHTS assay for environmental chemicals that activate the Aryl hydrocarbon Receptor (AhR) signaling pathway (AID 651777; active = well fitted curve in the direction sought with a large enough effect; an effect the other way counts as inactive or inconclusive; also: % of control where 0% means no effect; nearly all actives have a fitted effect of over 15% in size). As to conditions: 1A2-DRE human hepatoma cells, luciferase, 24 h; activation: stronger effect = higher value. An outline of the steps: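 Human hepatoma 1A2-DRE cells stably carrying a DRE/CYP1A2 promoter–luciferase reporter, 1,200 cells/well, exposed to compound 24 hr at 37 C. Luciferase read by One-Glo luminescence after 30 min at room temperature; increased signal marks AhR activation.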

Results filed as inconclusive are left out. Activity calls are given as the source filed them. Unless noted, calls follow the shape of the full dose curve.

Voltage-gated inwardly rectifying potassium channel KCNH2 (Homo sapiens), sequence (Q12809 whole entry, looked up): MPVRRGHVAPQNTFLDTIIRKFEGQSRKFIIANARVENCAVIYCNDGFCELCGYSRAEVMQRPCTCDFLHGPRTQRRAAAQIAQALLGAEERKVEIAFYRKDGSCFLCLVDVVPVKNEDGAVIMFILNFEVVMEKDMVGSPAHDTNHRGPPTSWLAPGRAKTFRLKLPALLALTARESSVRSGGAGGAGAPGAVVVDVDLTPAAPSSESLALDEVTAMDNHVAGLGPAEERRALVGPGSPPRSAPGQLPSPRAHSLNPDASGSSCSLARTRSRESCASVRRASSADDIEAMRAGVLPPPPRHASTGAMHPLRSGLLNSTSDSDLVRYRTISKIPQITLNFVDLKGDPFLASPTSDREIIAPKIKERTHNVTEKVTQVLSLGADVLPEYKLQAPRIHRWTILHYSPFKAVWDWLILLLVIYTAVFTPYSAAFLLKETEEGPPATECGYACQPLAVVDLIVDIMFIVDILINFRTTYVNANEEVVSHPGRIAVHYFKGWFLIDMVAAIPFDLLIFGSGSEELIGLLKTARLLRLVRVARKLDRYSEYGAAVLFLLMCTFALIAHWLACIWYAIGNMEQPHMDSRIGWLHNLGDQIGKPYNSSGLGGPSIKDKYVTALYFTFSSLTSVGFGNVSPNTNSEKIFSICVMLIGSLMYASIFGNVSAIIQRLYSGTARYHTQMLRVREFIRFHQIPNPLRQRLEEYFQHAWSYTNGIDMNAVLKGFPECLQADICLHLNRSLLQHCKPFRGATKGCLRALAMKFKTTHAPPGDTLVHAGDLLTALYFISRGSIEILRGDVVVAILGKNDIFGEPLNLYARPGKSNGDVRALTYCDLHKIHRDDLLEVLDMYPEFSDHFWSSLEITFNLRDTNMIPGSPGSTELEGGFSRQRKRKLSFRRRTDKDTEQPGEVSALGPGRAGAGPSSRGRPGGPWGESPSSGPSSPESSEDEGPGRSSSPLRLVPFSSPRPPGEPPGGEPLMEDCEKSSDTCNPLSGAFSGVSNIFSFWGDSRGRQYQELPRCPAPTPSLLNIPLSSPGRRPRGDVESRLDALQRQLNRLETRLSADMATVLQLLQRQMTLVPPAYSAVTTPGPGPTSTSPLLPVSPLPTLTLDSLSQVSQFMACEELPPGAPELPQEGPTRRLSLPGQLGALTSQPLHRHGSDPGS
Nuclear receptor ROR-gamma (Homo sapiens), sequence (P51449 whole entry, looked up): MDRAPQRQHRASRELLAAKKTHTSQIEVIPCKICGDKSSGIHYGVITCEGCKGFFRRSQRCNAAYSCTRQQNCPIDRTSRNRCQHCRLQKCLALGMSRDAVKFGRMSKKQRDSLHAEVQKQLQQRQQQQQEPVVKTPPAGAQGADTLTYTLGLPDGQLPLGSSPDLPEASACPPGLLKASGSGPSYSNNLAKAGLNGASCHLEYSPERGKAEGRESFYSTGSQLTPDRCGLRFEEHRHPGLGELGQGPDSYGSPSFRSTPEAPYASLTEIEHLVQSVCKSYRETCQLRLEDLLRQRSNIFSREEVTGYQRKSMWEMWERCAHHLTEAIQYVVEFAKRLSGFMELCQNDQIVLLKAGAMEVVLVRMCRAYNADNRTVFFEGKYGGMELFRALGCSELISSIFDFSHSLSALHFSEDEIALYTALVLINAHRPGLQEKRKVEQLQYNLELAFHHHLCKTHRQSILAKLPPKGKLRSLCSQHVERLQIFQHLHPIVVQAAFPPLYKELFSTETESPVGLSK
Retinoic acid receptor RXR-alpha (Homo sapiens), sequence (P19793 whole entry, looked up): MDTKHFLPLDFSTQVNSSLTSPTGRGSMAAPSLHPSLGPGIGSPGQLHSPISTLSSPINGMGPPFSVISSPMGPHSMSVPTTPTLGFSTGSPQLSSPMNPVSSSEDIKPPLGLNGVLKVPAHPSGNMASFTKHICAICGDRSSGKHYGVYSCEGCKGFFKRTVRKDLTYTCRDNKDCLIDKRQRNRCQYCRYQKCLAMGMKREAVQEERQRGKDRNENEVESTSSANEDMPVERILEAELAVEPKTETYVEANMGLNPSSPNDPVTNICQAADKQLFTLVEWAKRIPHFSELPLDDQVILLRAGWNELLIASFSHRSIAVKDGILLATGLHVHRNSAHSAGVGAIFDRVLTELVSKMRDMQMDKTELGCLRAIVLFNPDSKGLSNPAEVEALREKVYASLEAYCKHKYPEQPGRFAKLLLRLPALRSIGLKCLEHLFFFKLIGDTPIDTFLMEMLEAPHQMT
Peroxisome proliferator-activated receptor alpha (Homo sapiens), sequence (Q07869 whole entry, looked up): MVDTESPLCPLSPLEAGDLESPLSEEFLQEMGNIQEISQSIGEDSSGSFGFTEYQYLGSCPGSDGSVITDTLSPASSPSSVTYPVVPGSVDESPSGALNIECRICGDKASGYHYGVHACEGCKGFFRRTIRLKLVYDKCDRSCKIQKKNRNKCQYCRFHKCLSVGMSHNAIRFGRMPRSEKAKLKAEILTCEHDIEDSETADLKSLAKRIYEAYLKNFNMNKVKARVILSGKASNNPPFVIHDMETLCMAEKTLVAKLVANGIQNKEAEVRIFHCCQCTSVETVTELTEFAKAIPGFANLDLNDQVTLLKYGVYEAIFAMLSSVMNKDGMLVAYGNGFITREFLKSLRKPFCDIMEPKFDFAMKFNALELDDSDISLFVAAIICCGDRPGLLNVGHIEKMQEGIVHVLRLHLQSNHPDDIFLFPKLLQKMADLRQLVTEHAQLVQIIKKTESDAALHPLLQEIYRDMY
Tumor necrosis factor (Homo sapiens), sequence (P01375 whole entry, looked up): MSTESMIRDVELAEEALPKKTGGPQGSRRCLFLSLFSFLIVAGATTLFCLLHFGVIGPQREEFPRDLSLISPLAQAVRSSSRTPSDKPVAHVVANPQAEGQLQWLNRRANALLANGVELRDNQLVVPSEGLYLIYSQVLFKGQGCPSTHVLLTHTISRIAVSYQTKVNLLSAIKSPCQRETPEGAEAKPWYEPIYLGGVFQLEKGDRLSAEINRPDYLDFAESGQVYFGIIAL
Thyroid hormone receptor beta (Homo sapiens), sequence (P10828 whole entry, looked up): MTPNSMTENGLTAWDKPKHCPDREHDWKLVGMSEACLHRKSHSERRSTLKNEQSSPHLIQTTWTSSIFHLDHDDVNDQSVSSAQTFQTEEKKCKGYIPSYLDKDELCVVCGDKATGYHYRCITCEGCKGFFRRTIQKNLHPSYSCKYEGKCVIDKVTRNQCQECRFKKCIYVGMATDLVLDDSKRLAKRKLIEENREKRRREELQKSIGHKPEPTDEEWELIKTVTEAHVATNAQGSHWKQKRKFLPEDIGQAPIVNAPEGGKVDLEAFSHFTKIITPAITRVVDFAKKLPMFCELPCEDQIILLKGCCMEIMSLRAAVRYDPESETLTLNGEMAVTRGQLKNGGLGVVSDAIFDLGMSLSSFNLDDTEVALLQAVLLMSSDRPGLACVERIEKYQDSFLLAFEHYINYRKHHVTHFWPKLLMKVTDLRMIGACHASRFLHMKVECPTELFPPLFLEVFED

For the compound `CCCCC(CC)CO` (stereo unspecified), the max response was -6.11% in [1]; -1.2% in experiment [4]; 16% (inactive) in [5]; -2.86% (inactive) in experiment [15]; 7.9% (inactive) in [19]. Moreover, the call in experiment [2], in experiment [3] and in experiment [17] was inactive. For the same compound, the activity change % (negative = inhibition) in experiment [6] was -6.25% (inactive). The Potency result in [7], in experiment [8], in experiment [11], in experiment [12], in experiment [13] and in [14] was “inactive” throughout. Besides, the Potency entry in experiment [16] and in experiment [18] was “inactive” throughout. Also, the activation is -4.64% (inactive) in experiment [9] and -1.43% (inactive) in [10].
As for `O=P(O)(OCc1ccccc1)OCc1ccccc1`, the max response is 6.08% in [1]; -0.49% in [4]; -5.97% (inactive) in experiment [5]; 1.76% (inactive) in experiment [15]; 2.28% (inactive) in experiment [19]. The call in experiment [2], in experiment [3] and in experiment [17] was inactive. Besides, the activity change % (negative = inhibition) in experiment [6] is 0.248% (inactive). In addition, the Potency entry in experiment [7], in experiment [8], in experiment [11], in experiment [12], in [13] and in experiment [18] was “inactive” throughout. Also, the activation in experiment [9] is -2.58% (inactive); in experiment [20], 1.44% (inactive).
For `NC(=O)c1ccccc1[N+](=O)[O-]`, the max response in experiment [1] was -9.31%; in experiment [4], 3.46%; in experiment [5], 0.827% (inactive); in [15], -0.939% (inactive); in [19], -0.414% (inactive). Further, the call in experiment [2], in [3] and in experiment [17] was inactive. Besides, the activity change % (negative = inhibition) in [6] is 5.01% (inactive). The Potency result in experiment [7], in experiment [8], in experiment [11], in experiment [12], in [13] and in experiment [16] was “inactive” throughout. Besides, the Potency entry in experiment [18] was “inactive”. Also, the activation was -0.853% (inactive) in experiment [9], -0.661% (inactive) in experiment [10] and -0.127% (inactive) in experiment [20].
`C1COC1`: the max response in [1] was -1.49%; in experiment [4], -8.83%; in experiment [5] it was 0.231% (inactive); in [15], 0.481% (inactive); in experiment [19], -0.519% (inactive). The outcome in experiment [2], in [3] and in experiment [17] was inactive. The activity change % (negative = inhibition) in experiment [6] was 14.8% (inactive). In addition, the Potency result in [7], in experiment [8], in experiment [12], in experiment [13] and in experiment [16] was “inactive” each time. In addition, the results for the activation in experiment [9], in experiment [10] and in [20] were 0.23% (inactive), -0.645% (inactive) and -0.727% (inactive), respectively.
`Cc1ccc2c(c1[N+](=O)[O-])C(=O)c1ccccc1C2=O`: the max response in [1] was -1.88%; in [4], -5.46%; in [5], -0.36% (inactive); in [15], -3.62% (inactive); in [19], -12.9% (inactive). Further, the call in [2] and in experiment [3] was inactive. In experiment [6], the activity change % (negative = inhibition) is -11.5% (inactive). Moreover, the Potency entry in experiment [7], in experiment [13], in [16] and in experiment [18] was “inactive” each time. Further, the Potency in [8] is 11.9 µM (active); in [11], 1.88 µM (active). The activation in experiment [9] was 7.91% (inactive); in experiment [10] it was -0.166% (inactive).
As for `O=[N+]([O-])c1ccc(CCO)cc1`, the max response was -1.7% in experiment [1]; -0.777% in experiment [4]; 2.63% (inactive) in experiment [5]; -1.57% (inactive) in experiment [15]; -24.2% (inactive) in [19]. Further, the result in experiment [2] and in experiment [3] was inactive. Moreover, the activity change % (negative = inhibition) in [6] was 3.64% (inactive). The Potency result in experiment [7], in experiment [8], in experiment [11], in experiment [12], in [13] and in experiment [16] was “inactive” throughout. Besides, the Potency result in [18] was “inactive”. Also, the figures for the activation in experiment [9], in experiment [10] and in experiment [20] were -2.15% (inactive), -0.318% (inactive) and 0.416% (inactive), respectively.

The values above are taken from PubChem BioAssay (NCATS).
